This is a sample that favours compounds with a hit; in the whole collection about 2.2% have one here.
M4 antag – human M4 muscarinic receptor antagonists, primary screen, CHO cells, Fluo-8 calcium fluorescence; Muscarinic acetylcholine receptor M4 (Homo sapiens), P08173; inhibition, % at 3 µM; CHO-hM4 cells, ACh EC80; actives 0.73% (n = 360,000); AID 624125, 2012;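 active = inhibition above its plate's cutoff, the mean inhibition of sample wells plus 3 SD, cut at about 27% in these data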;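 note: 0% = acetylcholine EC80 with DMSO and 100% = DMSO without agonist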
Target sequence (P08173 whole entry, looked up): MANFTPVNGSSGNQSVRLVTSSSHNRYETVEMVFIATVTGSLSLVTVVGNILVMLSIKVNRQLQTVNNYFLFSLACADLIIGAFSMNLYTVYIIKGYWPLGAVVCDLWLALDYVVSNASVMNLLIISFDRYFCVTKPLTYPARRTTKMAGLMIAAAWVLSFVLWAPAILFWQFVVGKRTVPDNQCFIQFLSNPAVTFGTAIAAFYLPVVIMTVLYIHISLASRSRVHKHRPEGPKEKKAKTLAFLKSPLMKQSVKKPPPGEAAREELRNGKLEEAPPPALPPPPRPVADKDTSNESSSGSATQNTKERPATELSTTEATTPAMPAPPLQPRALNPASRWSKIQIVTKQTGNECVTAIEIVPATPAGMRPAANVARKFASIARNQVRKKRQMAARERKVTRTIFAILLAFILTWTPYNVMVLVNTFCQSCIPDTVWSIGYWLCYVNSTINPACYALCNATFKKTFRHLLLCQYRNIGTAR
M1 antag – human M1 muscarinic receptor antagonists, primary screen, CHO-K1 cells, Fluo-8 calcium fluorescence, 1536-well; Muscarinic acetylcholine receptor M1 (Homo sapiens), P11229; CHO-K1 hM1, ACh EC80 antagonist; inhibition, % at 3 µM; actives 1.3% (n = 360,000); AID 588852, 2011;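 active = percent inhibition above its own plate's cutoff, namely the mean of that plate's compound wells plus 3 SD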;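 note: peak over basal fluorescence ratio during 140 s after agonist addition; 0% = ACh EC80 plus DMSO and 100% = DMSO alone without agonist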
M1 ag – human M1 muscarinic receptor agonists, primary screen, Fluo-8 calcium fluorescence, CHO-K1 cells, HTS; actives 0.33% (n = 360,000); CHO-K1 hM1, agonist mode; 0% DMSO, 100% acetylcholine EC100; activation, % at 3 µM; Muscarinic acetylcholine receptor M1 (Homo sapiens), P11229;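 active = activation above the run's mean compound activation plus 3 SD, cut at about 16% in these data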;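 note: peak over basal fluorescence ratio within a 140 s kinetic read after compound addition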
CHRM4 PAM – human M4 muscarinic receptor positive allosteric modulators, primary screen, CHO-K1 cells, Fluo-8 calcium fluorescence; Muscarinic acetylcholine receptor M4 (Homo sapiens), P08173; CHO-K1 hM4/Gqi5, ACh EC20; 0% = ACh EC20, 100% = maximal ACh; activation, % at 3 µM; actives 0.4% (n = 360,000);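 active = activation above its plate's cutoff, the mean activation of sample wells plus 3 SD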
M1 PAM – human M1 muscarinic receptor positive allosteric modulators, primary screen, CHO-K1 cells, Fluo-8 calcium fluorescence, 1536-well; CHO-K1 hM1, ACh EC20; 0% = ACh EC20, 100% = maximal ACh; activation, % at 3 µM; AID 588819, 2011; Muscarinic acetylcholine receptor M1 (Homo sapiens), P11229; actives 0.088% (n = 360,000); in the data active = activation above about 19%, passing the limit was not always enough
CHRM4 agonist – human M4 muscarinic receptor agonists, primary screen, CHO-K1 cells, Fluo-8 calcium fluorescence. Muscarinic acetylcholine receptor M4 (Homo sapiens), P08173. CHO-K1 hM4/Gqi5; vehicle 0%, full acetylcholine response 100%. activation, % at 3 µM. actives 0.14% (n = 360,000);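 active = activation above the run mean over all test wells plus 3 SD, cut at about 32% in these data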;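 note: peak over basal fluorescence ratio per well then scaled between controls; 0% = DMSO wells and 100% = acetylcholine at EC100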
* hit, by the source's call.

SMILES	M4 antag	M1 antag	M1 ag	CHRM4 PAM	M1 PAM	CHRM4 agonist
O=Cc1nc(-c2ccc(Cl)cc2)n2ccccc12	-6	-1	-7	16	-5	0
CCOC(=O)C1CCN(C2CCN(Cc3nc(-c4ccccc4)no3)CC2)CC1	0	-6	-13	-11	0	4
CCCCN1C(=O)C2NN=C(C(=O)OCC)C2C1=O (stereo not given)	17	8	-3	14	-1	1
Cc1cc(C)nc(NN2C(=O)/C(=C/c3ccccc3)SC2=S)n1	4	4	-5	10	1	0
Cc1nn(-c2nc3ccccc3s2)c(C)c1Oc1ccccc1O	32*	-4	-5	-30	-3	37*
COc1cccc(NC(=O)CSc2nnc(Cc3cccn3C)n2-c2ccc(F)cc2)c1	-14	-15	1	10	7	0
CC(NC(=O)C1CCCN(C(=O)N(C)C)C1)c1ccccc1 (stereo not given)	-1	1	-5	3	2	1
CCn1cc(/C=N/NS(=O)(=O)c2ccc(OC)cc2)c(C)n1	-3	-34	21*	11	14	0
FC(F)Sc1ccc(NC(=S)N2CCN(c3ccccn3)CC2)cc1	6	22*	-5	-16	-18	20
CC[n+]1c(/C=C/c2ccc(N(C)C)cc2)ccc2ccccc21	8	17	-12	11	1	1
O=C(NCCO)N1c2ccccc2Sc2ccccc21	1	-10	-5	-5	8	0
CC1(C)N=C(N)N=C(N)N1CCCCc1ccccc1	22	52*	-8	-9	-27	0
Cc1ccccc1NC(=O)Cn1cnc2c1c(=O)n(C)c(=O)n2C	-13	-1	0	11	7	0
Cc1c(C(=O)N2CCC(C)CC2)sc2ncn(CC(=O)N3CCC(C)CC3)c(=O)c12	-12	-5	-3	-2	3	3
Cc1ccc(C)c(C(=O)N2CCN(c3ncccn3)CC2)c1	-1	-7	3	-7	8	2
O=C(C1CCCO1)N1CCC(O)(c2ccccc2)CC1 (stereo not given)	4	-15	-1	20*	2	1
Cc1cccc(C)c1NC(=O)CN1CCN(C(=O)CN2C(=O)NC3(CCCCC3C)C2=O)CC1 (stereo not given)	-11	-28	4	23*	28*	1
Cn1c(=O)[nH]c(=O)c2c1nc(N1CCc3ccccc3C1)n2CCSc1nc2ccccc2s1	-12	-16	-2	18	16	0
COCc1nnc(NC(=O)CSc2ccc(C)cc2)s1	-5	-13	9	6	10	0
Cc1nc2ccc(NS(=O)(=O)c3c(F)cc(F)cc3Br)cc2s1	15	37*	-1	-11	-15	11
O=C(Nc1ccc(Cl)cc1)Nc1ccc(N2CCOCC2)cc1	8	11	-1	-12	-2	6
Cc1csc2ncnc(N3CCN(C(=S)Nc4ccc(C(F)(F)F)cc4)CC3)c12	8	43*	-2	-10	-14	12
Cc1cc(C)nc(/N=C(\N)N2CCCCCC2)n1	11	30*	-12	-1	-24	0
Cc1nc2nc(SCC(=O)NCCCN3CCCCC3)nn2c(C)c1Cc1ccccc1	4	14	-11	-14	-18	1
Cn1cc(C(=O)c2cccc(Cl)c2Cl)cc1C#N	-5	-6	-11	-3	9	1
SMILES	M4 antag	M1 antag	M1 ag	CHRM4 PAM	M1 PAM	CHRM4 agonist
COc1ccc(S(=O)(=O)N(CC(=O)Nc2ccc3c(c2)OCO3)c2ccccc2OC)cc1	0	31*	0	5	-9	11
Cc1ccc(NC(=O)C(C)OC(=O)Cc2c[nH]c3ccccc23)cc1 (stereo not given)	-12	2	1	24*	3	2
N#Cc1ccccc1Sc1ccccc1C(=O)NCC(c1ccco1)N1CCCC1 (stereo not given)	-7	37*	-7	-2	-23	1
O=C(NCC1CCN(Cc2cccc(Cl)c2)CC1)C1CCCN(c2ncnc3c2nc2n3CCCCC2)C1 (stereo not given)	36*	75*	-5	-12	-23	8
CN(C)S(=O)(=O)c1cccc(NC(=O)c2cc(-c3cccs3)nc3ccccc23)c1	31*	22	-4	-32	-9	22
CN1CCN(C(=O)CN(c2cccc(Cl)c2)S(=O)(=O)c2ccccc2)CC1	-5	28*	-5	-2	-9	1
COC(=O)c1ccc(CN2CCC(CO)(Cc3ccccc3Cl)CC2)cc1	27*	52*	19*	-24	-5	2
COC(=O)c1c(C)[nH]c(C(=O)C(C)OC(=O)c2ccco2)c1C (stereo not given)	9	4	-1	0	3	5
CCCNC(=O)C1(C)CCN(C(=O)c2ccc3c(c2)CCO3)C1 (stereo not given)	6	-38	5	7	31*	1
O=c1c2ccccc2nnn1Cc1nnc(-c2ccccc2Br)o1	1	-5	16*	1	8	3
COCCNC(=O)/C(C#N)=C/c1ccc(N2CCOCC2)o1	-1	6	-5	2	-3	2
CCCCCCOc1ccc(/C(C)=N/NC2=NCCN2)cc1[N+](=O)[O-]	5	-9	-9	17	10	5
C=CCc1ccccc1OCC(O)CN1CCN(c2ccc(C)cc2)CC1 (stereo not given)	-9	7	-2	16	-7	3
CC(C(=O)Nc1nc(-c2ccc(F)c(F)c2)cs1)N1C(=O)C2CC=CCC2C1=O (stereo not given)	20	31*	-1	-12	-17	30
CSc1ccc(C(=O)C2CCCN(Cc3ccc(N4CCNC4=O)cc3)C2)cc1 (stereo not given)	70*	97*	-11	-22	-28	2
Cc1c(C2(O)CCCCC2)[nH]c2cc(C(F)(F)F)ccc12	33*	22	-7	-19	-15	11
O=C(NNc1ccccc1Br)C(O)(c1cccc(C(F)(F)F)c1)c1cccc(C(F)(F)F)c1	11	36*	-9	-16	-22	4
